A short description of experiment [1]: ArunA_NOG_BranchPointsPerNeurite: ArunA Biomedical's Neurite Outgrowth (NOG) Assay for Branch Points Per Neurite (AID 2283759). The method, boiled down:
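Automated image analysis traced neurites (processes >10 um) from valid cell bodies after Hoechst and βIII-tubulin staining. hNN cells from H9 embryonic stem cells, 48 h exposure. Fitted bidirectionally against DMSO.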

Experiment [2] addresses Luciferin 4-monooxygenase (Photinus pyralis) (UniProt P08659). The experiment can be described thus: CCTE_Simmons_QuantiLum_inhib_2: CCTE's Firefly Luciferase Inhibition Assay, Simmons Lab (AID 2283767).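 Further: potency for inhibitors that lower luciferase luminescence relative to DMSO.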 The gist of the method:
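Recombinant firefly luciferase (5 ng/well, 200 mM potassium phosphate with 1 mg/ml BSA) was exposed to 8 concentrations from 5 nM to 87.5 uM (final, 0.5% DMSO) for 30 min at 37C in the dark. Loss of luminescence versus DMSO was read after injecting D-luciferin/ATP-analogue reagent.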

A short description of experiment [3]: ACEA_AR_agonist_AUC_viability: ACEA Biosciences xCELLigence Real-Time Cell Analysis on Androgen Receptor Agonism for Viability (AID 2283775).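 Further: viability read 80 hours after compound addition.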 The method, boiled down: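 Read-out is area under the impedance curve at 80 h post-dose in 22Rv1 cells, with DMSO as baseline and signal loss taken as reduced viability. Compounds ran in duplicate from 100 uM final.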

The nature of experiment [4]: ACEA_AR_antagonist_AUC_viability: ACEA Biosciences xCELLigence Real-Time Cell Analysis on Androgen Receptor Antagonism for Viability (AID 2283776).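 Further: 22Rv1 human prostate cancer cells growing on impedance electrode plates; hits lower the growth signal relative to DMSO meaning cytotoxicity.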 The gist of the method: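 Impedance read-out (RT-CES): area under growth curve at 80 h post-dose, loss of signal scored vs DMSO baseline. 22Rv1 cells; 8-pt 1:4 series, top 100 uM final, ≤0.5% DMSO; biological duplicate.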

Experiment [5] can be described thus: ACEA_ER_AUC_viability: ACEA Biosciences xCELLigence Real-Time Cell Analysis on Estrogen Receptor Agonism for Viability (AID 2283782).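 Further: continuous compound exposure with impedance area under curve over 80 h; hit means loss of impedance signal meaning reduced cell growth or viability.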 The method, boiled down: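 T-47D; phenol red-free RPMI1640 + 10% CS-FBS; 8 conc., 1:4 serial, max 100 uM final, ≤0.5% DMSO; n = 2; continuous exposure; impedance monitored to 80 h post-dose; AUC vs DMSO.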
The nature of experiment [6]: STM_H9_NormalizedViability: Cytotoxicity Assessment at 120 hours in the Stemina devTOX quickPredict H9 human embryonic stem cell (hESC)-based Assay (AID 2283784). The gist of the method: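 Undifferentiated H9 hESCs kept pluripotent were exposed to compound, with media and chemical replaced every 24h. CellTiter-Fluor protease-substrate fluorescence was background-corrected and normalized per plate to the 0.1% DMSO vehicle; signal loss indicates reduced viability.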

Results filed as inconclusive are left out. Calls of active or inactive are those of the source. How the source made its calls: active means hit-call score of the fitted dose curve at least 0.9, where 1 is the maximum; inconclusive means response in the unintended direction; inactive means score below 0.9.

Chain of Luciferin 4-monooxygenase (Photinus pyralis) (P08659 whole entry, looked up): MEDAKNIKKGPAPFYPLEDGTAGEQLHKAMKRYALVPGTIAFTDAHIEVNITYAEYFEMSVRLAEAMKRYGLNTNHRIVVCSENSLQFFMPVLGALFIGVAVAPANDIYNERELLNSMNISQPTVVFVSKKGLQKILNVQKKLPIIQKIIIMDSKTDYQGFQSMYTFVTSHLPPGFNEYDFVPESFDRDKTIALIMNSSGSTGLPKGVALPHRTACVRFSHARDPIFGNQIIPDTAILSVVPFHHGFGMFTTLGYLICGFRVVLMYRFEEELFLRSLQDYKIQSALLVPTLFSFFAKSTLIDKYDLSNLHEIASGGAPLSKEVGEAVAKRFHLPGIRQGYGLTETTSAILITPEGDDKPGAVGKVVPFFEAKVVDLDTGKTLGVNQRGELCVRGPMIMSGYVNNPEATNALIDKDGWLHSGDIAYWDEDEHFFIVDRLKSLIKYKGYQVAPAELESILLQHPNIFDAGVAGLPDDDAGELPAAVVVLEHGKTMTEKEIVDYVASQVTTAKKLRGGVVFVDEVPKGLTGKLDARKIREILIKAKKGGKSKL

For the compound `CCCCCCCCOC(=O)c1cc(O)c(O)c(O)c1`, the call in experiment [1] was inactive. The half-maximal activity concentration (AC50) (as a rule, the concentration giving half of the maximal activity seen) in experiment [2] is 31.5 µM (active); in experiment [3], 35.3 µM (active); in experiment [4], 13.5 µM (active); in experiment [5] it was 10 µM (active); in experiment [6] it was 2.44 µM (active).
With `CN(C)c1ccc(C(=C2C=CC(=[N+](C)C)C=C2)c2ccc(N(C)C)cc2)cc1`, the AC50 was 3.03 µM (active) in experiment [2]; 0.281 µM (active) in experiment [3]; 0.161 µM (active) in experiment [4]; 5.4 µM (active) in experiment [5]; 0.767 µM (active) in experiment [6].
As to `O=CCCCC=O`, the AC50 in experiment [3] is 35.2 µM (active); in experiment [4], 23.3 µM (active); in experiment [5], 40 µM (active).
For the compound `CO[C@H]1/C=C/O[C@@]2(C)Oc3c(C)c(O)c4c(O)c(c(/C=N/N5CCN(C)CC5)c(O)c4c3C2=O)NC(=O)/C(C)=C\C=C\[C@H](C)[C@H](O)[C@@H](C)[C@@H](O)[C@@H](C)[C@H](OC(C)=O)[C@@H]1C`, the AC50 in experiment [2] is 22.6 µM (active). For the same compound, the outcome in experiment [6] was inactive.
